Results as given in the supplement of paper PMC10338343.
± gives the standard deviation.

Legend:
[1] = system: MILI (PIWIL2) piRISC loaded with L1MC piRNA (26 nt); assay: pre-steady-state target cleavage rate (min^-1); guide: L1MC piRNA 5'p-UAACUAAAUACUAUGCAAGCUGUAGG; higher = faster piRNA-guided slicing of the target
Procedure, shortened: (§1)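 Active affinity-purified piRISC (1 nM) loaded with one synthetic guide was mixed with a transcribed, DNA-blocked target RNA library (0.1 nM), with or without 500 nM GTSF1 partner protein, in HEPES–potassium acetate buffer at 33 °C for 0–8 or 0–960 min. Uncleaved targets were sequenced, normalised to depth and to weakly complementary targets, and pooled across three trials, with k3 capped at 0.0001 min^-1. The pre-steady-state cleavage rate was determined with a burst-and-steady-state fit.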

[2] = system: EfPiwi piRISC loaded with L1MC piRNA (26 nt); assay: pre-steady-state target cleavage rate (min^-1); auxiliary factor: 500 nM Ephydatia muelleri Gtsf1; guide: L1MC piRNA 5'p-UAACUAAAUACUAUGCAAGCUGUAGG; MIWI and MILI are mouse PIWI proteins and EfPiwi is from a freshwater sponge; tags in brackets are library labels; higher = faster piRNA-guided slicing of the target
Procedure, shortened: as §1

[3] = auxiliary factor: 500 nM mouse GTSF1
[4] = auxiliary factor: none (no GTSF1)

Row | Sequence | pre-steady-state target cleavage rate [1, 3] | pre-steady-state target cleavage rate [2] | pre-steady-state target cleavage rate [1, 4]
1 | UCCUCCUAGUGCUUGCAUAGUAUUUACAAA | 0.0188 ± 0.0067 | 0.00293 ± 0.0029 | –
2 | UCCUCCUACAGCUUGCUAUAGUAUUUAGUUA | 0.0206 ± 0.0064 | 0.00859 ± 0.0032 | –
3 | UCCUGGAUGUCGAACGUAUCUAUUUAUGUUA | – | < 0.0001 | < 0.0001
4 | UCCUGGAUGAGCUUGCAUAGUAUUUAAUUA | 0.0516 ± 0.014 | 0.00294 ± 0.0025 | –
5 | UCCUGGAACAGCUUGCAUAAUAUUUAGUUA | 0.298 ± 0.028 | 0.00487 ± 0.0024 | –
6 | UCCUCCUACAGCUUGCAUAGAAUUAAGUUA | 0.127 ± 0.03 | 0.00382 ± 0.0025 | –
7 | UCCUCCUACAGCUUGCAUAGUAAAAAGUUA | 0.0965 ± 0.016 | 0.00301 ± 0.0021 | –
8 | UCCUGCUACAGCUUGGAUAGAAUUUAGUUA | 0.0646 ± 0.014 | 0.0053 ± 0.0018 | –
9 | UCCUGGAUGUCCAUUGCAUAGUAUUUAGUUA | 0.127 ± 0.032 | 0.00326 ± 0.0022 | –
10 | UCCUGCUACAGCUUGCAAAGUAUUUAGAUA | 0.0895 ± 0.012 | 0.00421 ± 0.0024 | –
11 | UCCUGGAUCAGCUUGCAUACUAUUUAGUAA | 0.0386 ± 0.0077 | 0.00398 ± 0.0023 | –
12 | UCCUGGAUGUCGAACCAUAGUAUUUAGUCA | – | < 0.0001 | < 0.0001
13 | UCCUGGAACAGCUUGCAUUGUAUUUAGAAA | 0.115 ± 0.028 | 0.00376 ± 0.0021 | –
14 | UCCUGGUACUGCUUGCAUAGUAUUUACAAA | 0.00977 ± 0.0049 | 0.00278 ± 0.0027 | –
15 | UCCUGGAACAGCUUGCAUAGUAUUUAUUUA | 0.113 ± 0.026 | 0.00534 ± 0.0034 | –
16 | UCCUCCUACAGCUUGCAUAGUUAUUAGUUA | 0.0492 ± 0.015 | 0.0094 ± 0.0036 | –
17 | UCCUGGAUCAGGUUGCAUAGUAUUUAGAAA | 0.185 ± 0.029 | 0.00341 ± 0.0019 | –
18 | UCCUGCUACAGGUUGCAUAGAAUUUAGUUA | 0.0387 ± 0.0083 | 0.00649 ± 0.0018 | –
19 | UCCUGCUACAGCUUGCAUAGAAUUUAGAAA | 0.0373 ± 0.015 | 0.00251 ± 0.0016 | –
20 | UCCUGCUACAGCUUGCAUAGUAUAAAGUAA | 0.0784 ± 0.021 | 0.00224 ± 0.0017 | –

Row | Sequence | pre-steady-state target cleavage rate [1, 3] | pre-steady-state target cleavage rate [2] | pre-steady-state target cleavage rate [1, 4]
21 | UCCUGGUACAGCUUGCAUAGAAUUUAGUUA | 0.229 ± 0.08 | 0.00314 ± 0.0023 | –
22 | UCCUGCUACAGCUUGCAUAGUAUUUAGAAA | 0.157 ± 0.032 | 0.00439 ± 0.0012 | –
23 | UCCUCCUACAGCUUGCUUAGUAUUUUCAAA | 0.0605 ± 0.014 | 0.00322 ± 0.003 | –
24 | UCCUGCAACAGCUUGCAUAGAAUUUAGUUA | 0.0925 ± 0.023 | 0.00434 ± 0.0021 | –
25 | UCCUCCUACAGCUUGCAUAGUAUUUAGUGA | 0.186 ± 0.034 | 0.00553 ± 0.0017 | –
26 | UCCUCCUACAGCUUCCAUAGUAUUUACUUA | 0.0137 ± 0.0064 | 0.00277 ± 0.0024 | –
27 | UCCUGGAACAGCUUGCAUAGUAUUUAGUA | 0.191 ± 0.02 | 0.00384 ± 0.0024 | –
28 | UCCUGGAUCAGCUUGCAUAGUAUAAAGUAA | 0.11 ± 0.024 | 0.00455 ± 0.0038 | –
29 | UCCUGGAUGUCGAACCAUAGUAUUUACAAA [g5:g15:cont:t1A] | < 0.0001 | < 0.0001 | –
30 | UCCUGGAUGAGCUUGCAUAAUAUUUAGUUA | 0.266 ± 0.035 | 0.00543 ± 0.0021 | –
31 | UCCUGCUACAGCUUGCAAUAGUAUUUAGUUA | 0.0355 ± 0.0093 | 0.006 ± 0.0018 | –
32 | UCCUGCUACAGCUUGCAAAGUAUUUACAAA | 0.0731 ± 0.018 | 0.00394 ± 0.0025 | –
33 | UCCUGCUACACCUUCCAUAGUAUUUAGUUA | 0.0271 ± 0.013 | 0.00334 ± 0.0022 | –
34 | UCCUGCUAGAGCUUGCAUAGUAUUUACAAA | 0.146 ± 0.039 | 0.00266 ± 0.0021 | –
35 | UCCUGCUACAGCUUGCUUAGUAUUUAGAUA | 0.0729 ± 0.015 | 0.00495 ± 0.0028 | –
36 | UCCUGCUACAGCUUGCAUAGUUUUAAGUUA | 0.0676 ± 0.015 | 0.00341 ± 0.0017 | –
37 | UCCUGCUACAGCUUGCAUAGUAUUUAGCUUA | 0.161 ± 0.037 | 0.00522 ± 0.0019 | –
38 | UCCUGGAACAGCUUGCAUAGUAAAAAGUUA | 0.0663 ± 0.018 | 0.00324 ± 0.0027 | –
39 | UCCUCCUACAGCUUGCAUAGUAUUUUGAUA | 0.112 ± 0.024 | 0.0044 ± 0.0029 | –
40 | UCCUCCUACAGCUUGCUUAGUAUUAAGUUA | 0.116 ± 0.018 | 0.00459 ± 0.0031 | –

Row | Sequence | pre-steady-state target cleavage rate [1, 3] | pre-steady-state target cleavage rate [2] | pre-steady-state target cleavage rate [1, 4]
41 | UCCUCGAUCAGCUUGCAUAGUAUUUACAAA | 0.135 ± 0.026 | 0.00554 ± 0.003 | –
42 | UCCUGGAUCAGCUUGCAUAGUUUUUAGUAA | 0.0337 ± 0.0089 | 0.00477 ± 0.0025 | –
43 | UCCUCCUACAGCUUGCAUACUAUUUACUUA | 0.0688 ± 0.016 | 0.00621 ± 0.0047 | –
44 | UCCUGCAUCAGCUUGCAUAGUAUUUAGAAA | 0.127 ± 0.022 | 0.00393 ± 0.0017 | –
45 | UCCUGCUAGAGCUUGCAUACUAUUUAGUUA | 0.0842 ± 0.018 | 0.00515 ± 0.0018 | –
46 | UCCUGGAUCAGCUUCCAUAGUAUUUAGUUA | 0.0318 ± 0.0085 | 0.00321 ± 0.0017 | –
47 | UCCUGGUACAGCUUGCUAUAGUAUUUAGUUA | 0.0224 ± 0.009 | 0.00339 ± 0.0031 | –
48 | UCCUGGAUGUCCUUGCAUAGUAUUUAGAAA | 0.0838 ± 0.021 | 0.00278 ± 0.0022 | –
49 | UCCUCCAACAGCUUCCAUAGUAUUUAGUUA | 0.0545 ± 0.017 | 0.00439 ± 0.0021 | –
50 | UCCUCCUACAGCUUGCAUAGUAUUUACAUA | 0.177 ± 0.041 | 0.00441 ± 0.0028 | –
51 | UCCUCCUACAGCUUGCAAAGUAUUAAGUUA | 0.0872 ± 0.014 | 0.00696 ± 0.0033 | –
52 | UCCUGCUACAGCUUGCAUAGUAUUAUCUUA | 0.16 ± 0.035 | 0.00653 ± 0.0042 | –
53 | UCCUGGAUCAGCUUGGAUAGUAUUUUGUUA | 0.117 ± 0.021 | 0.00346 ± 0.0027 | –
54 | UCCUGCUACAGCUUGCAUUGUAUUUACAAA | 0.0245 ± 0.01 | 0.00313 ± 0.0028 | –
55 | UCCUGCUACAGCUAGCAUAGUAUUUAGAAA | 0.227 ± 0.051 | 0.00418 ± 0.0021 | –
56 | UCCUCGAACAGCUUGCAUAGUAUUUAGAAA | 0.137 ± 0.019 | 0.00534 ± 0.0018 | –
57 | UCCUGGAUGAGCUUGCAUAGUAUUUAUUUA | 0.0843 ± 0.024 | 0.00435 ± 0.0029 | –
58 | UCCUCCUACAGCUUGCAUAGUUUAUAGUUA | 0.0469 ± 0.011 | 0.00613 ± 0.0033 | –
59 | UCCUGGAACAGCUAGCAUAGUAUUUUGUUA | 0.154 ± 0.029 | 0.00465 ± 0.003 | –
60 | UCCUGCUACUGCUUGCAUAGUAUAUAGUUA | 0.121 ± 0.018 | 0.00619 ± 0.0031 | –
